According to ChEMBL document CHEMBL1961873, “Compounds: GSK PKIS; Assays: Nanosyn kinase panel” (2012):

Assays:
[1] = target: Serine/threonine-protein kinase PAK 6 (Homo sapiens) (UniProt Q9NQU5); details: at 1 µM;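 further: values are mean percent inhibition of PAK6 kinase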
[2] = tested on: Tyrosine-protein kinase ABL1 (Homo sapiens), P00519 [E255K]; details: at 0.1 µM
[3] = tested on: Tyrosine-protein kinase ABL1 (Homo sapiens), P00519 [E255K]; details: at 1 µM
[4] = tested on: Tyrosine-protein kinase ABL1 (Homo sapiens), P00519 [H396P]; details: at 0.1 µM
[5] = tested on: Tyrosine-protein kinase ABL1 (Homo sapiens), P00519 [H396P]; details: at 1 µM
[6] = tested on: Tyrosine-protein kinase ABL1 (Homo sapiens), P00519 [M351T]; details: at 0.1 µM
[7] = tested on: Tyrosine-protein kinase ABL1 (Homo sapiens), P00519 [M351T]; details: at 1 µM
[8] = tested on: Tyrosine-protein kinase ABL1 (Homo sapiens), P00519 [Q252H]; details: at 0.1 µM
[9] = tested on: Tyrosine-protein kinase ABL1 (Homo sapiens), P00519 [Q252H]; details: at 1 µM
[10] = tested on: Tyrosine-protein kinase ABL1 (Homo sapiens), P00519 [T315I]; details: at 0.1 µM
[11] = tested on: Tyrosine-protein kinase ABL1 (Homo sapiens), P00519 [T315I]; details: at 1 µM
[12] = tested on: Tyrosine-protein kinase ABL1 (Homo sapiens), P00519 [Y253F]; details: at 0.1 µM
[13] = tested on: Tyrosine-protein kinase ABL1 (Homo sapiens), P00519 [Y253F]; details: at 1 µM
[14] = target: Tyrosine-protein kinase ABL1 (Homo sapiens) (UniProt P00519); details: at 0.1 µM
[15] = target: Tyrosine-protein kinase ABL1 (Homo sapiens) (UniProt P00519); details: at 1 µM
[16] = target: ALK tyrosine kinase receptor (Homo sapiens) (UniProt Q9UM73); details: at 0.1 µM
ALK tyrosine kinase receptor (Homo sapiens), sequence (Q9UM73 19-1620 limits assumed): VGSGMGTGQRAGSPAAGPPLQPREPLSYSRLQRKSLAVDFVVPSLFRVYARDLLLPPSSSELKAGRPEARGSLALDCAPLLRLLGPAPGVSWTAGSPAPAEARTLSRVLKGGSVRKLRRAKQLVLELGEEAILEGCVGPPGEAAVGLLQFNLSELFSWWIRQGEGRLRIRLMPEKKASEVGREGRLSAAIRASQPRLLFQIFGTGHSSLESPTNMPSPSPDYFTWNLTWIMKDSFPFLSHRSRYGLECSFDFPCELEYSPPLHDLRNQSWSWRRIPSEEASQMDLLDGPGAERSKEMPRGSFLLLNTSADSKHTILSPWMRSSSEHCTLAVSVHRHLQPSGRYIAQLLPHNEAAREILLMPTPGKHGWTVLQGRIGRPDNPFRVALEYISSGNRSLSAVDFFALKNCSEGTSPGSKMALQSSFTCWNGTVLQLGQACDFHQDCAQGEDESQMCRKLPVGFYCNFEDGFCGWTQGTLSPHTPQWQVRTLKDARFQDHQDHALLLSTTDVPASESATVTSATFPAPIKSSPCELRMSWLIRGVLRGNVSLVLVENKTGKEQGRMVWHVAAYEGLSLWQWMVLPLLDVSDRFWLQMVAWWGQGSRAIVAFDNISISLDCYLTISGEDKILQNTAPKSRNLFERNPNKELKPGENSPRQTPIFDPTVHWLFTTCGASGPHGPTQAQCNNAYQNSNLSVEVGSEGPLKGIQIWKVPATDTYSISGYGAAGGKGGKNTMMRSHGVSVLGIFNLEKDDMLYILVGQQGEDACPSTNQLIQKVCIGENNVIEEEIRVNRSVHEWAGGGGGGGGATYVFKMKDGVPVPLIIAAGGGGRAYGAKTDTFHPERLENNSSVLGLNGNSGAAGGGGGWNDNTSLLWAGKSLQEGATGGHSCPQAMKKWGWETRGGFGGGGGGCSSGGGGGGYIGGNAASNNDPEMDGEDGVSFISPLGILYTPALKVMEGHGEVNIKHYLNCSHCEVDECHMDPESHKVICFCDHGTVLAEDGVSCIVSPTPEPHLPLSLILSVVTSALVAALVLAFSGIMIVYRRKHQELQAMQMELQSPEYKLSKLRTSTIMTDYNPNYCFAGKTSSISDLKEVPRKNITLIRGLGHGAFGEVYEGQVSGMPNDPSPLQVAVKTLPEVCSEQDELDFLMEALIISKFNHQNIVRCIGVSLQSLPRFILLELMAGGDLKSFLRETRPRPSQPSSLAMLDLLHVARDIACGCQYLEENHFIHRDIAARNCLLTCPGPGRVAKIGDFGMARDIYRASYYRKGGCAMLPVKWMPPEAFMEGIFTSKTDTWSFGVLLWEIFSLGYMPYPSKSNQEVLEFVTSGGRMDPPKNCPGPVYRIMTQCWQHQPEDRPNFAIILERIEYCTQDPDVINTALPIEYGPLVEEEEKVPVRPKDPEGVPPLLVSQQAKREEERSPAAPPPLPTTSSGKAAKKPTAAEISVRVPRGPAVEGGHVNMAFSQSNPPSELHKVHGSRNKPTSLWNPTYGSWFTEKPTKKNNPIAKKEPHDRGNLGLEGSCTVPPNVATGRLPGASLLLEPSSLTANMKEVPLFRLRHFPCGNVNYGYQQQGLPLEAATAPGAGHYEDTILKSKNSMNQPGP

[17] = target: ALK tyrosine kinase receptor (Homo sapiens) (UniProt Q9UM73); details: at 1 µM
[18] = target: Tyrosine-protein kinase ABL2 (Homo sapiens) (UniProt P42684); details: at 0.1 µM
Tyrosine-protein kinase ABL2 (Homo sapiens), sequence (P42684 whole entry): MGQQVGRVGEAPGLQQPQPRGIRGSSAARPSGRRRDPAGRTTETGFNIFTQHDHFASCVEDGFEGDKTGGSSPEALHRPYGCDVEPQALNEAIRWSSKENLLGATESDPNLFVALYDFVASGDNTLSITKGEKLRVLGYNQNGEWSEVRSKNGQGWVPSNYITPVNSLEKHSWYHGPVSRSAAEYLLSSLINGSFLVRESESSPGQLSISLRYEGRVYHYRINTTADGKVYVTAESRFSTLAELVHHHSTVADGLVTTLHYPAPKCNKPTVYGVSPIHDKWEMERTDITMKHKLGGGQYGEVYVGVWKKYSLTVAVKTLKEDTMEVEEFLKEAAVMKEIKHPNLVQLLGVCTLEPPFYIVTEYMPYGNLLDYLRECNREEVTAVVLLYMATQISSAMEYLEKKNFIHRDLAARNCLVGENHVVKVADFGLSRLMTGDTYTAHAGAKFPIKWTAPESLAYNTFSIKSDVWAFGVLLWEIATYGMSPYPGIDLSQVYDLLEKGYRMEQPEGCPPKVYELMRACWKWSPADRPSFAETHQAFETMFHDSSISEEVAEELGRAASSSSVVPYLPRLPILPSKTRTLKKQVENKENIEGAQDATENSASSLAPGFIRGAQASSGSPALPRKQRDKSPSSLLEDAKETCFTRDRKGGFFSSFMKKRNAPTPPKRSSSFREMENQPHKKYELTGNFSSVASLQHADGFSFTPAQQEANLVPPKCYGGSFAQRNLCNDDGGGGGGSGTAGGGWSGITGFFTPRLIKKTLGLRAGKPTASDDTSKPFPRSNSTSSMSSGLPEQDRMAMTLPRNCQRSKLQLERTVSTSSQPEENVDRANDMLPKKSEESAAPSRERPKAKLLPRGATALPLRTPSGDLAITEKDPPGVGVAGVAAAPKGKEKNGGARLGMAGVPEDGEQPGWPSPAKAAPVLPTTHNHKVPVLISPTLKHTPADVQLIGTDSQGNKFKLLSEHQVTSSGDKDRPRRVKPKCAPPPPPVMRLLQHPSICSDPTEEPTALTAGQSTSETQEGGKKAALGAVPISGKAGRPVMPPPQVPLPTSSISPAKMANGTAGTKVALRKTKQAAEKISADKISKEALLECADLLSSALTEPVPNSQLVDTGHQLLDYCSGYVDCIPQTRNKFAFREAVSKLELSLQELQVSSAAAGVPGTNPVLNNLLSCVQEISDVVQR

[19] = target: Tyrosine-protein kinase ABL2 (Homo sapiens) (UniProt P42684); details: at 1 µM
[20] = target: Tyrosine-protein kinase receptor UFO (Homo sapiens) (UniProt P30530); details: at 0.1 µM;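 further: values are mean percent inhibition of AXL from the GSK PKIS screen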
Tyrosine-protein kinase receptor UFO (Homo sapiens), sequence (P30530 whole entry): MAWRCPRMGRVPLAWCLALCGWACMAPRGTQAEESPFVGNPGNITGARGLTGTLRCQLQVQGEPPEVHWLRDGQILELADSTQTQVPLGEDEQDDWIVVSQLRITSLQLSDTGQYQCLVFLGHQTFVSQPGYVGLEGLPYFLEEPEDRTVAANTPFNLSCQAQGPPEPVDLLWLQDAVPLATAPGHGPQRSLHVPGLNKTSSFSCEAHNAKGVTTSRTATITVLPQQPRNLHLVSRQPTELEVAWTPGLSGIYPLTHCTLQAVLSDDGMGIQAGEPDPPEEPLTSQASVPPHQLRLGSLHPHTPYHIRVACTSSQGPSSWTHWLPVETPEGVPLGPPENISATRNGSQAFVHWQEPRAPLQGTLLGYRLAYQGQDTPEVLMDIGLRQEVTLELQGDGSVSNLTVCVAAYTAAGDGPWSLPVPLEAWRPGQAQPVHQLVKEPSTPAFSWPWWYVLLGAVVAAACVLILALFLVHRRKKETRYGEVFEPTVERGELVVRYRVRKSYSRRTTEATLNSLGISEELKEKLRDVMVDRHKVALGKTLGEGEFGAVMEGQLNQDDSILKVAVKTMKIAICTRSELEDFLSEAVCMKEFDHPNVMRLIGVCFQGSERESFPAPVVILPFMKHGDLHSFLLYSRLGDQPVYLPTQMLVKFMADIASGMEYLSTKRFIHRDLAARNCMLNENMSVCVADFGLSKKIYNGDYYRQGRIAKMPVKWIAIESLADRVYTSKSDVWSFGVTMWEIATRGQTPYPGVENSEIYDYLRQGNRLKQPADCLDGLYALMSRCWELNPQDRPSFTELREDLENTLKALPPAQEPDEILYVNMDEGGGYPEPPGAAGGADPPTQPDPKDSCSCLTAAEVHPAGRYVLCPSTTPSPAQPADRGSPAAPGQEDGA

Serine/threonine-protein kinase PAK 6 (Homo sapiens), sequence (Q9NQU5 whole entry, looked up): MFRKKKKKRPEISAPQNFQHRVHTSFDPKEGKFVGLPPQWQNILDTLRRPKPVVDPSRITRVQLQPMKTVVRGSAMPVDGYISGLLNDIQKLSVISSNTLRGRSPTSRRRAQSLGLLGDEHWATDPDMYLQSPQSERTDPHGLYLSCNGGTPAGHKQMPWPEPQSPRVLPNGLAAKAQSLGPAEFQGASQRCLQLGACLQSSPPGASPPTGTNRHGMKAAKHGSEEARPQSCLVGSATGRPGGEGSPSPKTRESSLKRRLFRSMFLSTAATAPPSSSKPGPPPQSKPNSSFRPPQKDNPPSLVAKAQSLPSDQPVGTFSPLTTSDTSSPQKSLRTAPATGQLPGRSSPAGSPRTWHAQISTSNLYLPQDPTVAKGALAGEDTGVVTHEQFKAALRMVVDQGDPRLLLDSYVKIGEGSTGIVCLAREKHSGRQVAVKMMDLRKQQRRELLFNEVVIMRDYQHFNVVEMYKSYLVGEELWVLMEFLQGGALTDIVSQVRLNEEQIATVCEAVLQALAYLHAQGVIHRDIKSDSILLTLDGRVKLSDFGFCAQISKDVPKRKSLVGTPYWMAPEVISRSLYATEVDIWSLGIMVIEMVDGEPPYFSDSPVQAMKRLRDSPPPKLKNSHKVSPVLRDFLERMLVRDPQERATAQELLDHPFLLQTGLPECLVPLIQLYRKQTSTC

| SMILES | inhibition [1] [%] | inhibition [2] [%] | inhibition [3] [%] | inhibition [4] [%] | inhibition [5] [%] | inhibition [6] [%] | inhibition [7] [%] | inhibition [8] [%] | inhibition [9] [%] | inhibition [10] [%] | inhibition [11] [%] | inhibition [12] [%] | inhibition [13] [%] | inhibition [14] [%] | inhibition [15] [%] | inhibition [16] [%] | inhibition [17] [%] | inhibition [18] [%] | inhibition [19] [%] | inhibition [20] [%] |
| --- | --- | --- | --- | --- | --- | --- | --- | --- | --- | --- | --- | --- | --- | --- | --- | --- | --- | --- | --- | --- |
| NS(=O)(=O)c1ccc(N/N=C2\C(=O)Nc3ccc4ncccc4c32)cc1 | 1.45 | 7.3 | 39.2 | 8.88 | 47.7 | 9.67 | 48.9 | 13.3 | 52.4 | 8.91 | 47.1 | 11.6 | 49.8 | 9.91 | 50.2 | 3.06 | 16.1 | 4.85 | 33.7 | 0.46 |
| Cc1cccc2c1NC(=O)/C2=N\Nc1ccc(S(N)(=O)=O)cc1 | 7.35 | 1.51 | 6.03 | 6.45 | 7.83 | 0.61 | 7.81 | 2.71 | 7.61 | 2.54 | 0.76 | 4.21 | 11.3 | 5.35 | 11.4 | 2.99 | 4.7 | 3.22 | 10.1 | -3.51 |
| Cc1cccc(Nc2ncc(-c3ccccc3)o2)c1 | 4.48 | -0.07 | 8.14 | 5.02 | 19.4 | 2.38 | 21.6 | 2.49 | 13.4 | 2.39 | 5.99 | 3.68 | 19.5 | 4.34 | 14.2 | 3.9 | 4.76 | 3.13 | 18 | -1.8 |
| COc1ccc(CNC(=O)c2ccc(-c3cc(-c4nnc(C)o4)ccc3C)cc2)cc1 | 11.5 | 2.05 | 0.78 | 2.7 | 4.47 | 2.42 | 5.1 | 1.38 | 4.42 | 0.75 | 6.32 | 3.15 | 5.25 | 4.76 | 6.46 | 0.25 | -0.53 | 4.31 | 4.39 | 4.83 |
| [O-][S+]1CCN(Cc2ccc(-c3ccc4ncnc(Nc5ccc(OCc6cccc(F)c6)c(Cl)c5)c4c3)o2)CC1 | -3.68 | 3.89 | 6.86 | 5.46 | 5.91 | 1.58 | 7.69 | 5.02 | 6.64 | 2.49 | 3.02 | 4.31 | 4.49 | 2.52 | 5.75 | 3.34 | 7.82 | 1.01 | 7.14 | -4.66 |
| CCn1c(-c2nonc2N)nc2ccccc21 | -4.14 | 3.43 | 2.16 | 3.5 | 0.21 | 2.29 | -3.04 | 4.29 | 0.56 | 2.3 | 1.53 | 3.97 | 4.13 | 4.4 | 6.01 | 1.5 | 8.1 | 4.04 | 3 | -0.67 |
| COc1ccc(-c2cc3c(N)ncnc3o2)cc1 | -9.7 | 0.23 | 5.63 | -0.22 | 11 | 0.58 | 11.2 | -0.72 | 9.12 | 0.76 | 2.97 | -0.25 | 10.8 | 2.28 | 11.4 | -1.19 | 1.1 | 0.1 | 5.3 | 2.44 |
| Fc1ccc(-c2cc(-c3c[nH]nc3-c3ccccn3)ccn2)cc1 | -4.06 | 3.42 | 14.4 | 7.22 | 29.8 | 4.15 | 28.3 | 5.44 | 16 | 3.13 | 5.68 | 5.63 | 17.4 | 4.06 | 30.4 | 4.07 | 5.67 | 2.48 | 7.82 | -7.67 |
| CN1CCC(n2cnc(-c3ccc(F)cc3)c2-c2ccnc(N)n2)CC1 | -6 | 3.04 | 7 | 2.82 | 11.9 | -0.15 | 7.75 | 2.65 | 6.83 | 1.94 | 5.74 | 1.88 | 8.15 | 2.31 | 8.97 | 1.26 | 4.21 | 2.89 | 7.64 | -3.77 |
| CCCN(CCS(C)(=O)=O)Cc1ccc(-c2ccc3ncnc(Nc4ccc(OCc5cccc(F)c5)c(Cl)c4)c3c2)o1 | 0.49 | 2.99 | 2.9 | 3.87 | 1.99 | 3.22 | 3.73 | 3.51 | 3.02 | 1.81 | 2.18 | 3.73 | 3.01 | 6.06 | 6.41 | 1.67 | 4.89 | 7.3 | 5.25 | -1.63 |
